# Source: PubChem BioAssay (NCATS)
# Results filed as inconclusive are left out. Calls of active or inactive are those of the source. Unless noted, calls follow the shape of the dose curve; as a rule, active = well fitted curve in the direction sought with a large enough effect; inconclusive = small, poorly fitted or top-dose-only effect, or another doubt; inactive = no such curve, though single readings can be large; an effect the other way counts as inactive or inconclusive.
# Assays:
# [1] = molecular target: Lysosomal acid glucosylceramidase (Homo sapiens) (UniProt P04062); experiment: Glucocerebrosidase-p2 (AID 348; in the data active = potency below about 10 µM; also: potency is read from the fitted curve at half-maximal effect); details: purified GBA, blue fluorogenic substrate, 40 min
# How it was run: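 Compounds titrated from 0.6 nM upwards against 0.2 nM enzyme in pH 5.9 citric acid/KH2PO4, taurocholate, tween-20; blue fluorogenic substrate 80 uM, 40 min room temperature, stopped and read Ex 365/Em 440 for AC50.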
# [2] = AP1 Signaling Pathway (AID 357; active = well fitted curve in either direction with a large enough effect, not every such curve was filed as active;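 also: ME-180 reporter cells stimulated with EGF at its EC50 level; % is scaled to controls: 0 for no effect and ±100 for the full control effect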); details: ME-180 AP-1-bla reporter, EGF-induced, beta-lactamase ratio, 5 h; at 7.69 µM (top of the series) unless noted
# How it was run: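 Cells are seeded overnight, exposed to compound titrations and an EC50 level of EGF for 5 hours at 37 °C, then loaded with CCF4 dye for 2.5 hours. Beta-lactamase activity under the AP-1 element is read as a blue/green ratio.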
# [3] = molecular target: Cytochrome P450 1A2 (Homo sapiens) (UniProt P05177); experiment: p450-cyp1a2 (AID 410; calls by dose curve; also: potency is read from the fitted curve at half-maximal effect); details: recombinant CYP1A2, luciferin-ME demethylation, luminescence; series mostly up to 57 µM
# How it was run: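 20nM CYP1A2 with 100uM Luciferin-ME (at Km) in 100mM KPO4; compound preincubated 10 min, NADPH regeneration added, 60 min at room temperature. Luciferin quantified by luminescence after detection reagent; normalized to 57 uM furafylline.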
# [4] = Stat Signaling Pathway (AID 446; active = well fitted curve in either direction with a large enough effect, not every such curve was filed as active;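 also: ME-180 cervical cancer cells given 40 pM IL-6 alongside compound; SIE-controlled beta-lactamase reporter measured as 460/530 nm FRET emission ratio; % is scaled to controls: 0 for no effect and ±100 for the full control effect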); details: ME-180 SIE beta-lactamase reporter, IL-6 stimulated, 5 h; at 7.69 µM (top of the series) unless noted
# How it was run: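 ME-180 SIE-bla cells; overnight plating; cpd + IL-6 40 pM, 5 h, 37 C; LiveBLAzer 2.5 h RT; 460/530 nm emission ratio. Normalized to 300 pM IL-6 and 125 nM JAK inhibitor controls.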
# [5] = molecular target: Glucocorticoid receptor (Homo sapiens) (UniProt P04150); experiment: GR-GFP Redistribution (AID 450;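 active = compounds whose dose series gives a full or clear partial fitted curve of increased nuclear translocation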; also: potency is read from the fitted curve at half-maximal effect); details: U2OS GR-GFP nuclear translocation, laser cytometry, 2 h
# [6] = molecular target: Glucocorticoid receptor (Homo sapiens) (UniProt P04150); experiment: GR-EFC Redistribution (AID 451; calls by dose curve; also: potency is read from the fitted curve at half-maximal effect); details: CHO-K1 GR-EFC translocation, beta-gal luminescence, 2 h
# How it was run: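 CHO-K1 cells expressing nuclear EA and GR-ED fragments of b-gal; compounds titrated up to 46 uM final, 2 h at 37 C. GR nuclear translocation read as complemented b-gal luminescence after 1 h RT detection.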
# [7] = molecular target: Mitogen-activated protein kinase 10 (Mus musculus) (UniProt Q61831); experiment: JNK3 AlphaScreen Assay (AID 530; active = well fitted curve in either direction with a large enough effect, not every such curve was filed as active;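 also: kinase came from lysate of stimulated human HepG2 cells; signal reports phosphorylation of biotinylated GST-cJun 1-79 at Ser73 with 10 µM ATP; % is scaled to controls: 0 for no effect and ±100 for the full control effect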); details: JNK3 lysate, c-Jun phosphorylation; series mostly up to 57.1 µM
# How it was run: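 Pre-activated (IL-1β/TNFα) JNK3 in HepG2 lysates phosphorylates biotin-GST-cJun(1-79), 10 uM ATP; anti-phospho-cJun(Ser73) AlphaScreen read at room temperature, pH 7.6 Tris buffer. Compounds pre-incubated 15 min as titrations.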
# [8] = molecular target: Cytochrome P450 3A4 (Homo sapiens) (UniProt P08684); experiment: qHTS Assay for Activators of Cytochrome P450 3A4 (AID 885); details: recombinant CYP3A4, Luciferin-PPXE luminescence, 60 min; series mostly up to 57.1 µM; also: nearly all actives have a fitted effect of over 65% in size
# How it was run: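 20nM CYP3A4 + 25uM Luciferin-PPXE (=KM), 200mM KPO4; cpd 10 min RT; NADPH regen, 60 min RT; stop w/ detection buffer, 20 min; luminescence. Normalized to 57 uM ketoconazole.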
# [9] = qHTS Assay for Lipid Storage Modulators (AID 1519; calls by dose curve); details: Drosophila S3 cells, BODIPY lipid droplet/cell ratio, laser cytometry, cells loaded with oleic acid; for activity change, negative = inhibition: at 57.5 µM (top of the series)
# How it was run: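 Cells seeded at 5,000 per well were treated with compounds over a concentration series and loaded with oleic acid (400 uM, as added). Lipid droplet fluorescence (488 nm excitation, 500-530 nm channel) was read by laser-scanning cytometry and normalized to 20 uM Triacsin C.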
# [10] = molecular target: Dual specificity protein kinase CLK4 (Homo sapiens) (UniProt Q9HAZ1); experiment: qHTS Assay for Inhibitors of CDC-like Kinase 4 (Kinase-Glo Assay) (AID 1770); details: recombinant Clk4, Kinase-Glo ATP depletion luminescence; series mostly up to 66.7 µM; also: % is scaled to controls: 0 for no effect and ±100 for the full control effect; nearly all actives have a fitted effect of over 65% in size
# How it was run: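 Recombinant human Clk4 (25 nM) phosphorylated RS repeat peptide (100 uM) with 1 uM ATP in Tris pH 7.5/MgCl2/EGTA/DTT/Triton buffer for 4.5 h at room temperature. Residual ATP was quantified by Kinase-Glo luciferase luminescence.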
# [11] = molecular target: Dual specificity protein kinase CLK4 (Homo sapiens) (UniProt Q9HAZ1); experiment: qHTS Assay for Inhibitors of CDC-like Kinase 4 (ADP-Glo Assay) (AID 1771); details: recombinant CLK4, ADP-Glo luminescence; series mostly up to 80 µM; also: % is scaled to controls: 0 for no effect and ±100 for the full control effect; nearly all actives have a fitted effect of over 70% in size
# How it was run: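 25 nM Clk4 with 100 uM RS repeat peptide and 1 uM ATP (final) in buffer with 2 mM MgCl2, 0.5 mM EGTA, 2.5 mM DTT, 0.01% Triton X-100; 1 h at room temperature; ADP-Glo luminescence for ADP formed.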
# [12] = molecular target: Dual specificity protein kinase CLK4 (Homo sapiens) (UniProt Q9HAZ1); experiment: qHTS Assay for Inhibitors of CDC-like Kinase 4 (ADP-FP Assay) (AID 1795); details: Transcreener ADP fluorescence polarization; series mostly up to 50 µM; also: % is scaled to controls: 0 for no effect and ±100 for the full control effect; nearly all actives have a fitted effect of over 60% in size
# How it was run: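 Recombinant human Clk4 (6.25 nM) phosphorylated RS repeat peptide (100 uM) with 1 uM ATP in Tris pH 7.5/MgCl2/EGTA/DTT/Triton buffer for one hour. ADP was quantified by Transcreener competitive fluorescence polarization against an ADP calibration curve.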
# [13] = molecular target: Ubiquitin carboxyl-terminal hydrolase 1 (Homo sapiens) (UniProt O94782); experiment: Inhibitors of USP1/UAF1: Pilot qHTS (AID 504865); details: purified USP1/UAF1, Ub-rhodamine cleavage fluorescence; series mostly up to 54.9 µM; also: nearly all actives have a fitted effect of over 35% in size; also: potency is read from the fitted curve at half-maximal effect
# How it was run: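 USP1/UAF1 complex (1nM) preincubated with compound 15 min at room temperature, then Ub-Rho substrate (150nM final) added. Fluorescence read kinetically at 480/540 nm, 6 reads every 60 seconds. Buffer: 50mM HEPES pH 7.8, 0.5mM EDTA, 0.1 mg/ml BSA, 1mM TCEP, 0.01% Tween-20.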
# [14] = Primary qHTS for small molecule stabilizers of the endoplasmic reticulum resident proteome: Secreted ER Calcium Modulated Protein (SERCaMP) assay (AID 1508630); details: SH-SY5Y GLuc-SERCaMP (Gaussia luciferase released on ER calcium loss) secretion, thapsigargin, luminescence; series mostly up to 38.4 µM; also: % is scaled to controls: 0 for no effect and ±100 for the full control effect
# How it was run: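 GLuc-SERCaMP-expressing SH-SY5Y cells, pretreated 16 h with compound, are challenged with thapsigargin to empty ER calcium stores; after 4 h, coelenterazine is added directly to the medium and luminescence is imaged.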
# [15] = molecular target: Rap guanine nucleotide exchange factor 3 (Homo sapiens) (UniProt O95398); experiment: Confirmatory qHTS for agonist of cAMP-regulated guanine nucleotide exchange factor 3 (EPAC1) (AID 1645881); details: EPAC1 Rap1B BODIPY-GDP exchange fluorescence, 100% = cAMP control response; series mostly up to 154 µM;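 also: EPAC1 catalysed release of BODIPY-GDP from Rap1B seen as fluorescence loss; nearly all actives have a fitted effect of over 75% in size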
# [16] = molecular target: Rap guanine nucleotide exchange factor 4 (Homo sapiens) (UniProt Q8WZA2); experiment: Confirmatory qHTS for agonist of cAMP-regulated guanine nucleotide exchange factor 4 (EPAC2) (AID 1645884); details: EPAC2 GEF activity, Rap1B-BODIPY-GDP fluorescence, percent relative to cAMP agonist control; series mostly up to 154 µM;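 also: nucleotide exchange releases bodipy-GDP from Rap1 and this lowers its fluorescence; % is scaled to controls: 0 for no effect and ±100 for the full control effect; nearly all actives have a fitted effect of over 65% in size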
# [17] = molecular target: Rap guanine nucleotide exchange factor 4 (Homo sapiens) (UniProt Q8WZA2); experiment: Confirmatory qHTS for antagonist of cAMP-regulated guanine nucleotide exchange factor 4 (EPAC2) (AID 1645885); details: EPAC2 Rap1B-BODIPY-GDP exchange fluorescence, biochemical; series mostly up to 114 µM; also: potency is read from the fitted curve at half-maximal effect; nearly all actives have a fitted effect of over 25% in size
# [18] = NFAT Signaling Pathway (AID 444; active = well fitted curve in either direction with a large enough effect, not every such curve was filed as active); details: Jurkat NFAT-bla M1, carbachol, beta-lactamase ratio, 5 h; at 7.69 µM (top of the series) unless noted
# How it was run: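 Jurkat cells with NFAT-driven β-lactamase reporter and co-expressed M1 receptor, stimulated with carbachol (final 1 uM, ~EC50), compound titration, 5 h at 37 °C. CCF4 loaded 1 h at RT; 460/530 nm ratio gave %activity and AC50.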
# [19] = molecular target: 3',5'-cyclic-AMP phosphodiesterase 4B (Homo sapiens) (UniProt Q07343); experiment: qHTS Assay for Inhibitors of PDE-IV (AID 607; active = well fitted activation curve with a large enough effect in the main read-out, with a control signal flat, not every such curve was filed as active; also: % of control where 0% means no effect); details: HEK293 ACTOne CNG channel cells, membrane potential fluorescence; series mostly up to 22.9 µM
# How it was run: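 ACTOne HEK293 cells carry a modified cAMP-gated CNG channel and express endogenous PDE4; plated 1000 cells/well, compounds up to 22.9 uM final. Membrane-potential dye fluorescence (ex 535/em 590) was read; parental cells received 10 uM forskolin + 100 uM RO 20-1724.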
# [20] = molecular target: Cytochrome P450 3A4 (Homo sapiens) (UniProt P08684); experiment: qHTS Assay for Inhibitors and Substrates of Cytochrome P450 3A4 (AID 884); details: recombinant CYP3A4, Luciferin-PPXE luminescence; series mostly up to 57.1 µM; also: % is scaled to controls: 0 for no effect and ±100 for the full control effect; nearly all actives have a fitted effect of over 50% in size
# How it was run: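 20 nM human CYP3A4 with 25 uM Luciferin-PPXE (at KM) in 200 mM KPO4, preincubated 10 min with compound; NADPH regeneration started a 60 min RT reaction. Luciferin detected by luminescence, normalized to 57 uM ketoconazole as full inhibition.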
# [21] = measured here: cell count channel max response
# [22] = measured here: lipid channel max response
# Chain of Cytochrome P450 1A2 (Homo sapiens) (P05177 whole entry, looked up): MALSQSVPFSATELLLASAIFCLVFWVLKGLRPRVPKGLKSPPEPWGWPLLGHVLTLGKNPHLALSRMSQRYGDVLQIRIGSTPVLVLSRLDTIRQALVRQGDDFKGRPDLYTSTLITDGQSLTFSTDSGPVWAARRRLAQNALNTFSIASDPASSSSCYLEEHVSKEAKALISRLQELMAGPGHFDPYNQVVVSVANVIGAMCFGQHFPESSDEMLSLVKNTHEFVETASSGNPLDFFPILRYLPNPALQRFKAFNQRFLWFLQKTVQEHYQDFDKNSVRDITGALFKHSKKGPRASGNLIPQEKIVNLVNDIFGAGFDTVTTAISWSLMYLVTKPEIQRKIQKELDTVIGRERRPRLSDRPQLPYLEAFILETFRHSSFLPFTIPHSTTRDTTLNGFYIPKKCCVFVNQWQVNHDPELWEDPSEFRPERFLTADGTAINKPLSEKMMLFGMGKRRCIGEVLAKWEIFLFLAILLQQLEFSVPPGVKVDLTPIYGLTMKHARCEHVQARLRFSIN
# Chain of Dual specificity protein kinase CLK4 (Homo sapiens) (Q9HAZ1 whole entry, looked up): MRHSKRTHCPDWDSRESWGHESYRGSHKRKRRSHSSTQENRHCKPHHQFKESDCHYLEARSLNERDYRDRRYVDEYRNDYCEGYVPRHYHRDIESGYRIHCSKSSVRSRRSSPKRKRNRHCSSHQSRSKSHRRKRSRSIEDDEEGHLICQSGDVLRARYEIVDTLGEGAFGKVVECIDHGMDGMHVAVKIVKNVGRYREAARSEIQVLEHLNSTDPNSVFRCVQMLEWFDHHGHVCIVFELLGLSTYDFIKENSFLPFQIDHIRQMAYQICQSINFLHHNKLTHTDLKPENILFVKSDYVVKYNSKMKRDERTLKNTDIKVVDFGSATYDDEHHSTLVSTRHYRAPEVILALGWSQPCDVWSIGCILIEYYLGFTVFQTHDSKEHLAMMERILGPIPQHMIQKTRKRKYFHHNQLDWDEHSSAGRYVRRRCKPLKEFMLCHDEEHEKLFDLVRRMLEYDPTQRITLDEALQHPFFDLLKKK
# Chain of 3',5'-cyclic-AMP phosphodiesterase 4B (Homo sapiens) (Q07343 whole entry, looked up): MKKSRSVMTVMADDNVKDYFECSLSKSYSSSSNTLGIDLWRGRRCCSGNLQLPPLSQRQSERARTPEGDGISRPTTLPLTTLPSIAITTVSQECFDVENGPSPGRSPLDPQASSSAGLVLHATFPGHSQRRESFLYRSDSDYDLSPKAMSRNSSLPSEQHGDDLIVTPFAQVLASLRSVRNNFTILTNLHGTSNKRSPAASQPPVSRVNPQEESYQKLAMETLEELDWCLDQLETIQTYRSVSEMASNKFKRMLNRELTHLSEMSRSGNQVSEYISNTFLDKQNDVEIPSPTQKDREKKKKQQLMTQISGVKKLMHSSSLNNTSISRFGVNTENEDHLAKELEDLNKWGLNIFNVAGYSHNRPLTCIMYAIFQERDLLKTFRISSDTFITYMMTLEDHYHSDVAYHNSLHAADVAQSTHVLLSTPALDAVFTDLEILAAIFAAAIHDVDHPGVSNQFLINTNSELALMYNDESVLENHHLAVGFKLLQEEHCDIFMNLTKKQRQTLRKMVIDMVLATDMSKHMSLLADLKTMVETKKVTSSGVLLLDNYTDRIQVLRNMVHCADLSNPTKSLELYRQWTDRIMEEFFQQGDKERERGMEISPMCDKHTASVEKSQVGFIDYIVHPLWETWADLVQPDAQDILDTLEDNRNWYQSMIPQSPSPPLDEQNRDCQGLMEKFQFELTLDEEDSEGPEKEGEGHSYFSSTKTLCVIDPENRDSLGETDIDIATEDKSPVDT
# Chain of Ubiquitin carboxyl-terminal hydrolase 1 (Homo sapiens) (O94782 whole entry, looked up): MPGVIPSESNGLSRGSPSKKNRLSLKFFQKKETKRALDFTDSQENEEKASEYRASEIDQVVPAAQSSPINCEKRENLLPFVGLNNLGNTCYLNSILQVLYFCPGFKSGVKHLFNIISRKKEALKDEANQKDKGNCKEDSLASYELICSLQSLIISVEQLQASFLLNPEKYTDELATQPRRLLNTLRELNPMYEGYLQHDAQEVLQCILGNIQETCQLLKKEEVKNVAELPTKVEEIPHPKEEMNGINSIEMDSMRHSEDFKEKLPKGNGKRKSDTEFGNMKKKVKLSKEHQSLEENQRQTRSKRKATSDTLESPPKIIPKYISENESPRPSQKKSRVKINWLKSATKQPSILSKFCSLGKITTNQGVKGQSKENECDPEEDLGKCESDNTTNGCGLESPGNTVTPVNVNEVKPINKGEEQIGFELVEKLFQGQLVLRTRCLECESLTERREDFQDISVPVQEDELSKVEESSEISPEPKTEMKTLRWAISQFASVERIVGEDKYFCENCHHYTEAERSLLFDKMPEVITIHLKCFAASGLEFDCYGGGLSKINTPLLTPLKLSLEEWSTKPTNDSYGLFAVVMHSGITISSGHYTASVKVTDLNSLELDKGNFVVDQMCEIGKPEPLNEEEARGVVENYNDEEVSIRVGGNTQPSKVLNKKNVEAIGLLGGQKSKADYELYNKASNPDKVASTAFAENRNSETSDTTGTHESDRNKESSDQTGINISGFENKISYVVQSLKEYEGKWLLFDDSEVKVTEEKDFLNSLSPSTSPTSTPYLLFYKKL
# Chain of Glucocorticoid receptor (Homo sapiens) (P04150 whole entry, looked up, the tested form may be a part): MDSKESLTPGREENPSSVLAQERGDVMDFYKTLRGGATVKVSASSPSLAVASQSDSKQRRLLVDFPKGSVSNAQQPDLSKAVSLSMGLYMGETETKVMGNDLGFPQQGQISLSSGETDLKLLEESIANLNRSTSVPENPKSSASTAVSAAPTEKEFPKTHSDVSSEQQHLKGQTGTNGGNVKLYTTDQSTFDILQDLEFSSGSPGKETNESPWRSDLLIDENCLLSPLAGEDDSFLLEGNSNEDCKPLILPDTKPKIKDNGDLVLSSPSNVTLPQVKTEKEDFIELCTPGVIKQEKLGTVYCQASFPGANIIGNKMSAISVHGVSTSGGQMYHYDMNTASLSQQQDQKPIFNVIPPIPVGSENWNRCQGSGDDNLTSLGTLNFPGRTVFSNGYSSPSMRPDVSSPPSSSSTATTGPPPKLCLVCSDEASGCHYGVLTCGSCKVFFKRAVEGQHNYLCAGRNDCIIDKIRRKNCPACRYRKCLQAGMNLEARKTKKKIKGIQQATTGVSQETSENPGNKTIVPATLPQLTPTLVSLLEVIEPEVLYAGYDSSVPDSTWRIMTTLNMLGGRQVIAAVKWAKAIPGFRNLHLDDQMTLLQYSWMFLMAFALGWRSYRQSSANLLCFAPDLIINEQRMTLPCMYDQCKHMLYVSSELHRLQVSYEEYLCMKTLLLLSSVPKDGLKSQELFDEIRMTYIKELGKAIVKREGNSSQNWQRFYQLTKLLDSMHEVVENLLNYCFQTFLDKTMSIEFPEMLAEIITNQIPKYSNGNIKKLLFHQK
# Chain of Lysosomal acid glucosylceramidase (Homo sapiens) (P04062 whole entry, looked up): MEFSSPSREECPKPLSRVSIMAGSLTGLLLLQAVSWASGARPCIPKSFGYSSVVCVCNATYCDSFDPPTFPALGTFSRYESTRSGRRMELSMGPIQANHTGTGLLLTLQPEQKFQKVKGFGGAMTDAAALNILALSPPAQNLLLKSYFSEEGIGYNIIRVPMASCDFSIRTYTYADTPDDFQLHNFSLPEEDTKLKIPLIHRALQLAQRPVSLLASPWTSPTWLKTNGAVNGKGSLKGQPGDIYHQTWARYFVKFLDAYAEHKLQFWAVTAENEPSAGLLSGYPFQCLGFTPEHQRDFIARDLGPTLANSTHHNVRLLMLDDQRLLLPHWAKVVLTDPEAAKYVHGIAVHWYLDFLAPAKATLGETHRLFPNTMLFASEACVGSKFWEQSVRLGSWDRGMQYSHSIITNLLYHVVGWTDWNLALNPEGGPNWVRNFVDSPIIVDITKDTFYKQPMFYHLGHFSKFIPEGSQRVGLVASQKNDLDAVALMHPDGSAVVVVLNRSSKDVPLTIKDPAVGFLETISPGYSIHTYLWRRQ
# Chain of Rap guanine nucleotide exchange factor 4 (Homo sapiens) (Q8WZA2 whole entry, looked up): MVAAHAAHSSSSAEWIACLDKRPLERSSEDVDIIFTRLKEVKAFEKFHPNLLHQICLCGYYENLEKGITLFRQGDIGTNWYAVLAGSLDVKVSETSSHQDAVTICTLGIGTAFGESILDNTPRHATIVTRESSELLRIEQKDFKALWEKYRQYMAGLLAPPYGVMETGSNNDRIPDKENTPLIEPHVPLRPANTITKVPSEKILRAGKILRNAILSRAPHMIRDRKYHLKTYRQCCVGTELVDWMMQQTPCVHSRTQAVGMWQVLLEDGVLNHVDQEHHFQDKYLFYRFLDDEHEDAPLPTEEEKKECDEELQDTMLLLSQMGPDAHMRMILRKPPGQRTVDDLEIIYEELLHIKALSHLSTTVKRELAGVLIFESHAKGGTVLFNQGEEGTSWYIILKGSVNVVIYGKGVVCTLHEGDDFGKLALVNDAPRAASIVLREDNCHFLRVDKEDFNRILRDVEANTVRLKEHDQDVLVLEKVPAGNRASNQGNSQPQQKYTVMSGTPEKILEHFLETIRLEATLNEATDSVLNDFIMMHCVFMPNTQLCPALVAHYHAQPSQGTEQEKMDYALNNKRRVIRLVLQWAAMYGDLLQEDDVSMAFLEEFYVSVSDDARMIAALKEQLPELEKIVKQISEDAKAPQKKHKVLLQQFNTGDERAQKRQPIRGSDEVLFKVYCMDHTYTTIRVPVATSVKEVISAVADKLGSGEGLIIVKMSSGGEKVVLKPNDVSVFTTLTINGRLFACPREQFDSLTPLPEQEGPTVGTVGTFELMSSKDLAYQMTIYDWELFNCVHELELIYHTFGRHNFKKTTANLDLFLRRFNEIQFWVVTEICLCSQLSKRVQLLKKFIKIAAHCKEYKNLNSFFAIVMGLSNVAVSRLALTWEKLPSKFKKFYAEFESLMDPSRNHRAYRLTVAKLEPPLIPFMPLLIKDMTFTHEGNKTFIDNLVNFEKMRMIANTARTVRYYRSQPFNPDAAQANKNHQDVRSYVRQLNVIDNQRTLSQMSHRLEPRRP
compound,measurement,setting,value
COc1ccccc1CNc1nc(-c2c(C)noc2C)nc2ccccc12,Potency,[1],> 11.4 µM (inactive)
same,"activity change, negative = inhibition",[2],2.62% (inactive)
same,Potency,[3],0.631 µM (active)
same,"activity, negative = inhibition",[4],-26.3% (inactive)
same,Potency,[5],> 46 µM (inactive)
same,Potency,[6],> 46 µM (inactive)
same,outcome,[7],inactive
same,Potency,[8],inactive
same,"activity change, negative = inhibition",[9],7.14% (inactive)
same,max response,[9]; [21],14%
same,max response,[9]; [22],19.1%
same,Potency,[10],inactive
same,Potency,[11],inactive
same,Potency,[12],inactive
same,Potency,[13],28.2 µM (active)
same,Potency,[14],inactive
same,outcome,[15],inactive
same,outcome,[16],inactive
same,Potency,[17],39.3 µM (active)
COc1ncc2nc(-c3ccccc3)c(=O)n(-c3ccccc3)c2n1,Potency,[1],> 11.4 µM (inactive)
same,"activity change, negative = inhibition",[2],-21.5% (inactive)
same,Potency,[3],2 µM (active)
same,"activity change, negative = inhibition",[18],3.29% (inactive)
same,"activity, negative = inhibition",[4],-8.81% (inactive)
same,Potency,[5],> 9.22 µM (inactive)
same,Potency,[6],> 46 µM (inactive)
same,outcome,[7],inactive
same,"activity change, negative = inhibition",[9],3.9% (inactive)
same,max response,[9]; [21],10.3%
same,max response,[9]; [22],11.5%
same,Potency,[10],inactive
same,Potency,[11],inactive
same,Potency,[12],inactive
same,Potency,[13],inactive
same,Potency,[14],inactive
Cc1ccccc1-c1cc(NCCN2CCOCC2)ncn1,Potency,[1],> 11.4 µM (inactive)
same,"activity change, negative = inhibition",[2],-3.13% (inactive)
same,Potency,[3],31.6 µM (active)
same,"activity change, negative = inhibition",[18],-3.03% (inactive)
same,"activity, negative = inhibition",[4],2.72% (inactive)
same,Potency,[5],> 46 µM (inactive)
same,Potency,[6],> 46 µM (inactive)
same,outcome,[7],inactive
same,Potency,[19],inactive
same,Potency,[20],inactive
same,"activity change, negative = inhibition",[9],-1.17% (inactive)
same,max response,[9]; [21],-3.29%
same,max response,[9]; [22],-5.46%
same,Potency,[10],inactive
same,Potency,[11],inactive
same,Potency,[12],inactive
same,Potency,[13],inactive
same,Potency,[14],inactive
COc1ncc2ncc(=O)n(C[C@H]3CCCO3)c2n1,Potency,[1],> 11.4 µM (inactive)
same,"activity change, negative = inhibition",[2],-16.2% (inactive)
same,Potency,[3],15.8 µM (active)
same,"activity change, negative = inhibition",[18],4.03% (inactive)
same,"activity, negative = inhibition",[4],-8.8% (inactive)
same,Potency,[5],> 9.22 µM (inactive)
same,Potency,[6],> 46 µM (inactive)
same,outcome,[7],inactive
same,Potency,[19],inactive
same,"activity change, negative = inhibition",[9],4.31% (inactive)
same,max response,[9]; [21],3.18%
same,max response,[9]; [22],6.83%
same,Potency,[10],inactive
same,Potency,[11],inactive
same,Potency,[12],inactive
same,Potency,[13],inactive
same,Potency,[14],inactive
COCCn1c(=O)c(C)nc2cnc(N3CCN(C)CC3)nc21,Potency,[1],> 11.4 µM (inactive)
same,"activity change, negative = inhibition",[2],-5.64% (inactive)
same,Potency,[3],15.8 µM (active)
same,"activity change, negative = inhibition",[18],4.52% (inactive)
same,"activity, negative = inhibition",[4],-3.76% (inactive)
same,Potency,[5],> 9.22 µM (inactive)
same,Potency,[6],> 46 µM (inactive)
same,outcome,[7],inactive
same,Potency,[19],inactive
same,"activity change, negative = inhibition",[9],2.08% (inactive)
same,max response,[9]; [21],3.08%
same,max response,[9]; [22],2.85%
same,Potency,[10],inactive
same,Potency,[11],inactive
same,Potency,[12],inactive
same,Potency,[13],inactive
same,Potency,[14],inactive
